Most compounds without a hit are left out; they make up all but 3.5% or so of the library.
TEAD-YAP inh – TEAD-YAP interaction inhibition. HEK-TIYL cells, TEAD-Gal4/YAP UAS-luciferase luminescence. inhibition, % at 9.12 µM. 640,000 tested, 1.4% active; in the data active means inhibition above about 32%;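 further: 0% = median of test compound wells and 100% = reference inhibitor wells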
GPR151 activ – activators of human GPR151; Q8TDV0; PathHunter beta-arrestin GPR151 cells, luminescence; 650,000 tested, 1% active; activation, % at 11.2 µM; in the data active means activation above about 4.9%;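 further: 0% = median of compound wells and 100% = cells with positive control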
FBW7 activator – human FBW7 E3 ligase activation, primary screen. Q969H0. AlphaScreen FBW7–phospho-cyclin E peptide binding, activator screen. normalized activity (activation), % at 26.1 µM. 650,000 tested, 0.13% active. AID 1259310; in the data active means normalized activity above about 1.9%;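 further: purified mutant Fbw7 with reduced substrate affinity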
MITF primary – human MITF inhibition, primary screen | AlphaScreen MITF homodimerization, bead proximity signal | O75030 | 650,000 tested, 0.91% active | AID 1259374 | inhibition, % at 2.6 µM; in the data active means inhibition above about 50%;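 further: 0% = vehicle wells with protein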
Target sequence (O75030 whole entry, looked up): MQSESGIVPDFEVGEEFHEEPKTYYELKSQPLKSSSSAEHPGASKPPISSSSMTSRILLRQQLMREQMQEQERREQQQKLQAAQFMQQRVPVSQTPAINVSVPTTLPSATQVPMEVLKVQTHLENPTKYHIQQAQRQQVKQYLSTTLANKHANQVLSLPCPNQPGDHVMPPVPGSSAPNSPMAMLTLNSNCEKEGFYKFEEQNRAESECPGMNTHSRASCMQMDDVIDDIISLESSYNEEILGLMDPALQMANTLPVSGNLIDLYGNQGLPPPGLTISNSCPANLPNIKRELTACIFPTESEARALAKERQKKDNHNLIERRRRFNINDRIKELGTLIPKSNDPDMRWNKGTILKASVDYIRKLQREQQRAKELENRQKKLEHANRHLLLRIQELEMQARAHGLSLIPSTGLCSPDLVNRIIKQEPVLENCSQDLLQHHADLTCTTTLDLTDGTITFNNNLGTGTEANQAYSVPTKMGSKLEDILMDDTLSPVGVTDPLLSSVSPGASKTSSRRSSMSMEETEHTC
MITF inh conf – confirmation of human MITF inhibitors; shares compounds with MITF primary; AlphaScreen MITF homodimerization, biotin/His-MITF beads; inhibition, % at 2.6 µM; 4,700 tested, 16% active; AID 1259372;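 active means inhibition above a cutoff derived from the DMSO control wells, cut at about 28% in these data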;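 further: 0% = MITF dimer wells with DMSO only; inhibitors lower the bead chemiluminescence by keeping MITF from dimerizing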
AS interf DR – counter-screen: compounds optically interfering with AlphaScreen. shares compounds with MITF primary. AlphaScreen optical interference counterscreen, cell-free. IC50, µM. 480 tested, 6% active. AID 1259373; call rule not given here
AlphaScreen intf2 – counter-screen: compounds optically interfering with AlphaScreen. shares compounds with MITF primary. LysRS AlphaScreen counterscreen, signal interference, triplicate. inhibition, % at 2.6 µM. 4,700 tested, 7.6% active;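 active means inhibition above a cutoff derived from the DMSO control wells, cut at about 30% in these data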
* = called active by the depositor.

C=CCNC(=O)c1cc(-c2ccc(Cl)c(Cl)c2)on1 was read as TEAD-YAP inh -17.2, GPR151 activ 0.1, FBW7 activator 0.0 and MITF primary -4.0.
For COc1cc(=O)[nH]c(SCC(=O)Nc2ccc(Br)cc2)n1 the results were TEAD-YAP inh 4.5, GPR151 activ 1.7, FBW7 activator 0.1 and MITF primary 11.5.
`Cc1cccn2c(=O)c3c(nc12)CCN(C(=O)Nc1cccc(C(F)(F)F)c1)C3` gave TEAD-YAP inh 7.0, GPR151 activ -0.6, FBW7 activator 0.0, MITF primary 50.6*, MITF inh conf 7.2 and AlphaScreen intf2 17.3.
`Cc1n[nH]c(=O)nc1NNc1ccc(C(=O)O)cc1` gave TEAD-YAP inh -1.3, GPR151 activ -2.2, FBW7 activator -0.1, MITF primary 56.0*, MITF inh conf 32.2*, AS interf DR >6.48 and AlphaScreen intf2 10.1.
Screening O=C(c1cccs1)c1conc1C(=O)c1ccco1 returned TEAD-YAP inh 11.0, GPR151 activ 0.3, FBW7 activator 0.1 and MITF primary 1.8.
`CCc1ccc(OCCNC(=O)c2ccco2)cc1` gave TEAD-YAP inh -23.4, GPR151 activ -2.0, FBW7 activator 0.1 and MITF primary 3.1.
Cc1cccc(C)c1NC(=O)CCCN1C(=O)c2ccccc2C1=O was read as TEAD-YAP inh 1.6, GPR151 activ -0.4, FBW7 activator 0.3 and MITF primary 8.3.
Screening O=C(O)/C=C/c1ccc2ccccc2n1 returned TEAD-YAP inh -12.5, GPR151 activ 0.2, FBW7 activator 0.0 and MITF primary -10.8.
`COc1ccc(I)cc1CNCCO` gave TEAD-YAP inh 1.4, GPR151 activ 2.5, FBW7 activator 0.2 and MITF primary 5.3.
Screening CN(C)c1ccc(/C=C/CN2CCC(O)CC2)cc1 returned TEAD-YAP inh -8.1, GPR151 activ -0.1, FBW7 activator -0.1 and MITF primary 32.2.
O=C(NCCCN1CCOCC1)c1cc2cc(Br)ccc2oc1=O was read as TEAD-YAP inh 5.4, GPR151 activ -0.5, FBW7 activator 1.7, MITF primary 59.6*, MITF inh conf 8.1 and AlphaScreen intf2 17.5.
Screening Clc1ccc(OCC#CCn2ccnc2)cc1 returned TEAD-YAP inh 4.6, GPR151 activ 2.2, FBW7 activator 0.3, MITF primary 58.3*, MITF inh conf 23.4 and AlphaScreen intf2 16.2.
For O=C(NCCOc1ccccc1)c1cccc(-c2ccccc2)n1 the results were TEAD-YAP inh -0.9, GPR151 activ -1.2, FBW7 activator 0.5 and MITF primary 14.6.
For COc1ccc(CCNC(CC(=O)Nc2ccc(Oc3ccccc3)cc2)C(=O)O)cc1 (centres undefined) the results were TEAD-YAP inh -4.4, GPR151 activ -0.7, FBW7 activator 0.6 and MITF primary 1.9.
For Cc1ccc(OCCCCN2CCNCC2)c(Br)c1 the results were TEAD-YAP inh -18.1, GPR151 activ 2.6, FBW7 activator -0.2, MITF primary 55.5*, MITF inh conf 20.5 and AlphaScreen intf2 19.6.
For CCC(C)(C)n1nnnc1CN(Cc1ccccc1)Cc1cccs1 the results were TEAD-YAP inh 0.8, GPR151 activ -1.2, FBW7 activator 0.0, MITF primary 75.6*, MITF inh conf 6.2 and AlphaScreen intf2 7.8.
For O=C(CN1C(=O)NC(Cc2ccccc2)C1=O)Nc1ccc(N2CCOCC2)cc1 (centres undefined) the results were TEAD-YAP inh -1.1, GPR151 activ -2.4, FBW7 activator -0.2 and MITF primary 1.0.
Screening CCOC(=O)CN1CCN(c2ccc(-c3cccc(C=O)c3)cn2)CC1 returned TEAD-YAP inh 10.8, GPR151 activ -0.8, FBW7 activator 0.5 and MITF primary 14.6.
Screening O=C(Nc1cccc(NCc2ccc3c(c2)OCO3)c1)c1ccccc1Cl returned TEAD-YAP inh 10.0, GPR151 activ -0.5, FBW7 activator -0.2 and MITF primary 4.4.
For O=C(COC(=O)C1=COCCO1)Nc1ccc(C(F)(F)F)cc1 the results were TEAD-YAP inh 2.5, GPR151 activ 0.2, FBW7 activator -0.1 and MITF primary 3.8.
For O=C(Cc1cccc2ccccc12)Nc1cc(F)ccc1F the results were TEAD-YAP inh -12.2, GPR151 activ -0.5, FBW7 activator 1.0 and MITF primary 15.4.
Cn1c(-c2ccc(-c3ccccc3)cc2)cnc1NCc1cccnc1 was read as TEAD-YAP inh -43.8, GPR151 activ 0.1, FBW7 activator 0.7, MITF primary 62.9*, MITF inh conf -13.4 and AlphaScreen intf2 -3.0.
For C=CCC1(NCc2ccco2)CCN(C)CC1 the results were TEAD-YAP inh -3.8, GPR151 activ 0.3, FBW7 activator -0.1, MITF primary 63.1*, MITF inh conf -0.4 and AlphaScreen intf2 -3.5.
Nc1cc2c3c(cc(N)cc3c1)C(=O)N(O)C2=O was read as TEAD-YAP inh -8.3, GPR151 activ 0.0, FBW7 activator -1.7, MITF primary 106.4*, MITF inh conf 111.0* and AlphaScreen intf2 94.2*.
Screening CCc1ccc(CN2CCN(Cc3cccnc3)CC2)cc1 returned TEAD-YAP inh -0.9, GPR151 activ -0.4, FBW7 activator 0.0, MITF primary 76.6*, MITF inh conf 1.6 and AlphaScreen intf2 -1.4.
For CCN1CCN(CCCNC(=O)COc2ccc3c(c2)C(=O)CC(C)(C)O3)CC1 the results were TEAD-YAP inh 5.5, GPR151 activ 0.9, FBW7 activator 0.2, MITF primary 57.3*, MITF inh conf -1.5 and AlphaScreen intf2 9.9.
CCOC(=O)c1ccc(NC(=O)CCSc2ccc(C)cc2)cc1 was read as TEAD-YAP inh -1.8, GPR151 activ -0.4, FBW7 activator 0.2 and MITF primary 18.6.
Screening CCn1cnc2c(Nc3ccccc3Cl)ncnc21 returned TEAD-YAP inh -20.1, GPR151 activ -5.1, FBW7 activator 0.0 and MITF primary 3.5.
For CCC(CC)C(=O)Nc1nnc(SCC(=O)NC2CCCC2)s1 the results were TEAD-YAP inh 3.3, GPR151 activ 0.0, FBW7 activator -0.1, MITF primary 60.8*, MITF inh conf 1.3 and AlphaScreen intf2 11.2.
`COc1ccc(Br)cc1CN(CCc1ccc2c(c1)OCO2)Cc1cccnc1` gave TEAD-YAP inh 7.8, GPR151 activ -0.6, FBW7 activator -0.1, MITF primary 52.5*, MITF inh conf -5.1 and AlphaScreen intf2 -1.9.

Source: PubChem (The Scripps Research Institute Molecular Screening Center)
